Experimental findings from PubChem BioAssay AID540253 (National Center for Advancing Translational Sciences (NCATS), 2011) are described below.

Screen size: about 340,000 compounds; about 240 (0.071%) were called active. Another 5% or so got no clear call; they are omitted. The call rests on the fitted dose curve. The list comes from a sample in which actives are over-represented; it also holds similar structures and randomly drawn compounds. A call without a number means that no potency is given here.
Potency means the concentration at half of the fitted maximal effect.

The target of this test is Snurportin-1 (Homo sapiens) + GTP-binding nuclear protein Ran (Homo sapiens) + Importin subunit beta-1 (Homo sapiens) (UniProt O95149+P62826+Q14974). Kind of test: qHTS Assay for Inhibitors of RanGTP induced Rango (Ran-regulated importin-beta cargo) - Importin beta complex dissociation. Further: nearly all actives have a fitted effect of over 45% in size. The conditions noted are these: Biochemical FRET Rango-importin beta; series mostly up to 46.1 µM. The text has this: NIH Molecular Libraries Probe Production Centers Network [MLPCN] NIH Chemical Genomics Center [NCGC] MLPCN Grant: R03 MH090808-01A1 Assay Submitter (PI): Petr Kalab NCGC Assay Overview: The small GTPase Ran regulates transport of macromolecules between the nucleus and the cytoplasm (nuclear transport) and has important functions in mitotic spindle assembly, nuclear envelope (NE) formation and nuclear pore complex (NPC) assembly. RanGTP gradient is thought to promote spindle assembly by providing a spatial clue to microtubule nucleation and Aurora A activation. Because the localized release and binding of importin alpha cargos relays this spatial clue to SAFs, inhibitors of the Rango - importin beta complex can then be used in further understanding their role in cell cycle specifically in mitosis progression. […] Activation of Aurora A has been linked to different types of cancer and a number of Aurora kinase inhibitors are being developed as potential canter therapeutics; therefore, identified inhibitors of this complex could be developed into potential anti-mitotic probes for cancer treatment. Purified recombinant proteins Rango - importin beta and RanGTP-RCC1 stock premixes were provided by the assay submitter. The assay used a fluorescence resonance energy transfer (FRET) Rango biosensor that contains the IBB of human snurportin 1 flanked by yellow fluorescent protein (EYFP) at the amino terminus and cerulean CFP10 at the carboxy terminus. […] RanGTP binding to the complex (in the presence of RCC1) releases the Rango from the complex. The flexibility of the IBB in the freed Rango allows the donor - acceptor fluorophores to interact, resulting in a high FRET signal. Inhibitors will therefore be identified based on the ability to interfere with the FRET signal increase. DMSO treated and no RanGTP-RCC1 (buffer only) wells were used as negative and positive controls respectively. FRET readings were obtained at two time points. FRET reading prior to importin beta addition (pre-read) were used flag potential compound interference; FRET reading after importin beta addition (post-read) were used to identify inhibitors.
NCGC Assay Protocol Summary: Two and a half uL/well of Rango- importin beta premix solution (0.1 uM Rango, 0.25 uM importin beta, 1x PBS, 1mM DTT, 0.02% Tween-20, 0.1% BSA final concentrations) was dispensed into 1536-well assay plates (Greiner, solid black medium-binding plates) with Aurora Discovery BioRAPTR Flying Reagent Dispenser (FRD; Beckton-Dickenson). Compound solution (23 nL) was transferred to the assay plate using Kalypsys pin tool equipped with a 1536-pin tool and incubated at room temperature for 5 min followed by a FRET pre-read using the PerkinElmer Envision plate reader. Two and a half uL/well of RanGTP-RCC1 premix solution (0.6 uM Ran, 2mM GTP, 0.2 uM RCC1, 1x PBS, 1mM DTT, 0.02% Tween-20, 0.1% BSA final concentrations) were then added and incubated at room temperature giving a final reaction volume of 5uL. After 45min FRET post-read was obtained via the Envision plate reader using the same optics and settings as the pre-read (CFP/YFP optimized dual optical module D450/D505; excitation mirror CFP 430/24 nm; and emission filters CFP 486/10 nm and YFP 530/10 nm).
(In qHTS, concentration-response curves come from the screen itself.)
Take `CC(NC(=O)c1ccccc1)C(=O)Nc1ccccc1` (stereo not given): the Potency entry was “inactive”.

On to `O=C(O)c1ccccc1/C=N/Nc1ccc(S(=O)(=O)Nc2ccc(Cl)cc2)cc1[N+](=O)[O-]`, for which the Potency result was “inactive”.

For `NC(=O)c1ncn([C@@H]2O[C@H](CN=C3NS(=O)(=O)c4ccccc43)[C@@H](O)[C@H]2O)n1`, the Potency result is “inactive”.

`COc1cccc(CC(=NO)c2cccc(OC)c2)c1`: the Potency entry was “inactive”.

With `O=C(NN=Cc1ccc([N+](=O)[O-])cc1)C1CC1`, the Potency entry was “inactive”.

For `COc1ccc(NS(=O)(=O)c2ccc(N3CCOCC3)c(NC(=O)/C=C/C(=O)O)c2)cc1`, the Potency entry was “inactive”.

For the compound `O=C(O)C1C2C=CC(O2)C1C(=O)Nc1ccccn1` (stereo not given), the Potency entry was “inactive”.

As for `O=C1c2ccccc2C(=O)C1C(=O)C1CC1`, the Potency result is “inactive”.

With `CCOc1ccc(/C=C(/C#N)c2nnc(N3CCOCC3)n2-c2ccccc2)cc1OC`, the Potency entry is “inactive”.

For `Cc1nc(N)sc1-c1ccccc1`, the Potency result is “inactive”.

Regarding `Cn1c(N)cc(=O)n(C)c1=S`, the Potency result is “inactive”.

In the case of `COC(=O)Cc1c(C)c2ccc(OCC(=O)NCc3ccc4c(c3)OCO4)cc2oc1=O`, the Potency entry was “inactive”.

Regarding `CCOc1cc(C(=O)Nc2ccc(S(=O)(=O)Nc3cnc4ccccc4n3)cc2)cc(OCC)c1OCC`, the Potency entry was “inactive”.

As for `COC(=O)C1=C(C)N(c2ccc(Br)cc2)C(=O)/C1=C\c1ccco1`, the Potency result is “inactive”.

For `CCOC(=O)C1(C)NC(c2ccco2)C2C(=O)N(c3ccccc3)C(=O)C21` (stereo not given), the Potency result was “inactive”.

On to `CCN1C[C@@H]2[C@@H]3C(=O)N(C)C(=O)[C@@H]3[C@](C)(C1=O)N2C(=O)c1ccccc1`, for which the Potency result was “inactive”.

With `COc1ccc(C2NCCCC2c2ccccc2)cc1` (stereo not given), the Potency entry is “inactive”.

Consider `COC1=CC(=O)OC(c2ccc(OC)cc2)C1` (stereo not given), for which the Potency result is “inactive”.

Consider `COc1ccc(-c2nnc(-c3ccc4ccccc4c3)o2)cc1`, for which the Potency entry was “inactive”.

For `Cc1ccc(S(=O)(=O)n2oc(=O)c(C3CCCCC3)c2N)cc1`, the Potency entry was “inactive”.

Regarding `O=S(=O)(Cc1ccc(Cl)cc1Cl)c1ccc(Cl)cc1`, the Potency result was “inactive”.

With `O=C1OC(Cc2ccccc2)C(c2ccccc2)C1=O` (stereo not given), the Potency entry was “inactive”.

With `COc1cccc(/C=N/Nc2ccc(S(=O)(=O)Nc3ccccc3C(=O)O)cc2[N+](=O)[O-])c1O`, the Potency entry was “inactive”.

In the case of `O=C(CC1Sc2ccccc2NC1=O)NNc1ccc(Cl)c(Cl)c1` (stereo not given), the Potency result is “inactive”.

Regarding `O=C(Nc1ccn(CCCNCc2ccc3[nH]ccc3c2)c(=O)n1)OCc1ccccc1`, the Potency entry is “inactive”.

Turning to `CCc1c(Nc2ccccc2C)nc(N)[nH]c1=O`, the Potency result was “inactive”.

With `CC(=O)N1CCc2ccc(N)cc21`, the Potency result was “inactive”.

In the case of `Cc1cc(NC(=O)c2cc3ccccc3o2)no1`, the Potency result was “inactive”.

With `Cc1c(CCC(=O)O)c(=O)oc2cc(OCc3ccc(Br)cc3)ccc12`, the Potency entry was “inactive”.

As to `C/C(=N\Nc1ccccc1)c1cccs1`, the Potency entry is “inactive”.

Regarding `CCOC(=O)C1CCCN(C(=O)Cn2ncc3c(=O)oc4ccc(C)cc4c32)C1` (stereo not given), the Potency entry was “inactive”.

Regarding `CCN1CCC(O)(/C=C/c2ccc(C)cc2)C(C(=O)/C=C/c2ccc(C)cc2)C1` (stereo not given), the Potency entry is “inactive”.

With `O=C(O)c1ccc([N+](=O)[O-])cc1Sc1ccsc1`, the Potency result is “inactive”.

As for `COC(=O)c1ccc(CNC(=O)Cn2cc(C)c(=O)[nH]c2=O)cc1`, the Potency entry was “inactive”.

For `CC(C)OC(=O)c1ccc(NCc2cc(O)ccc2O)cc1Cl`, the Potency result is “inactive”.

On to `COc1cc2c(cc1OC)C(c1cccc([N+](=O)[O-])c1)=NCC2`, for which the Potency entry is “inactive”.

As for `CN(C)c1ccc(CSc2ccccc2)cc1`, the Potency result is “inactive”.

In the case of `OCCN1CCN(CCO)C1=S`, the Potency entry was “inactive”.

On to `CC(=O)Oc1ccc2c(C)c(CC(C)O)c(=O)oc2c1` (stereo not given), for which the Potency was 9.2 µM [inconclusive] (active).

Consider `O=[N+]([O-])c1ccc(NS(=O)(=O)c2ccccc2)c(Cl)c1`, for which the Potency result was “inactive”.

With `CC(C=Cc1ccccc1)=NNS(=O)(=O)c1ccc([N+](=O)[O-])cc1`, the Potency result is “inactive”.

For the compound `COc1ccc(CC(=O)NC(C)c2ccc(Cl)c(Cl)c2)cc1S(=O)(=O)N1CCOCC1` (stereo not given), the Potency result was “inactive”.

With `COCCNc1ncnc2c1nc1n2CCCC1`, the Potency entry is “inactive”.

Take `NC(=O)c1ccc(N2CCCC2)nc1`: the Potency entry is “inactive”.

For `C=CCN1C=C(C(=O)c2ccccc2)C(=O)CC1`, the Potency entry is “inactive”.

For the compound `O=C1OCC2=C1C(c1ccc(Cl)cc1)c1cc3c(cc1O2)OCO3` (stereo not given), the Potency result was “inactive”.

On to `COC(=O)c1ccc(NCc2cc(O)ccc2O)cc1`, for which the Potency result was “inactive”.

Consider `Cc1nn(-c2ccc(F)cc2)c(Cl)c1/C=C(/CCC(=O)O)c1nc2ccccc2s1`, for which the Potency entry was “inactive”.

For `Cn1c(CNC(=O)C(C)(C)C)nc2ccccc21`, the Potency result was “inactive”.

Regarding `COCCNc1nc2nonc2nc1N(C)Cc1ccc(C)cc1`, the Potency entry was “inactive”.

Regarding `O=C(Cc1ccc(S(=O)(=O)N2CCOCC2)s1)Nc1ccc(Br)c(C(F)(F)F)c1`, the Potency entry is “inactive”.

Consider `CCOc1ccc(CCNC(=O)COC(=O)C2CCN(S(=O)(=O)c3ccccc3)CC2)cc1OCC`, for which the Potency result was “inactive”.

Take `CCC1(C)COC(c2ccc(OC)c(OC)c2)OC1` (stereo not given): the Potency result is “inactive”.

As to `c1ccc2c(c1)OC1OC2Oc2ccccc21`, the Potency entry is “inactive”.

For `CC1(C)C(=O)CCC2(C)C1=CCC1C2C(=O)CC2(C)C1CCC2(O)C(=O)CO` (stereo not given), the Potency result was “inactive”.
